Measurements from the supplement of paper PMC4100887.
± gives the standard deviation of the averaged measurements.

System: IMR-90
Assay: relative cell viability (ATPlite) vs untreated control (fraction); higher = less toxic
Settings: 1 µM; 72 h

Point of comparison: `CN[C@@H]1C[C@H]2O[C@@](C)([C@@H]1OC)n1c3ccccc3c3c4c(c5c6ccccc6n2c5c31)C(=O)N[C@H]4O`, relative cell viability 0.101 ± 0.021. Against it:
- N#CCCc1ccc2c(c1)-c1[nH]c3ccc([N+](=O)[O-])cc3c1CC(=O)N2 [Alsterpaullone, 2-Cyanoethyl] — higher, 1 ± 0.039
- c1ccc(-c2n[nH]c3c2oc2ccccc23)cc1 — higher, 0.943 ± 0.083
- COc1cc2ncc(-c3ccccc3)nc2cc1OC — higher, 1.1 ± 0.066
- CS(=O)(=O)c1ccc(-c2nc(-c3ccc(F)cc3)c(-c3ccncc3)[nH]2)cc1 — higher, 1.03 ± 0.08
- O=C1C(Cl)=C(N2C(=O)CCC2=O)C(=O)c2ccccc21 [MEK Inhibitor II] — higher, 1.01 ± 0.11
- CC(C)(C)c1nc2c3cc[nH]c(=O)c3c3cc(F)ccc3c2[nH]1 [JAK Inhibitor I] — higher, 1.01 ± 0.045
- COc1ccc(-c2cnc3c(-c4ccsc4)cnn3c2)cc1 [VEGF Receptor 2 Kinase Inhibitor IV] — higher, 0.993 ± 0.1
- Nc1ncnc2c1c(I)cn2[C@@H]1O[C@H](CO)[C@@H](O)[C@H]1O [5-Iodotubercidin] — higher, 0.745 ± 0.14
- O=C(Nc1ccncc1)Nc1c(Cl)cc(Cl)cc1Cl [Rho Kinase Inhibitor II] — higher, 1.08 ± 0.11
- Cn1nc2c3c(cccc31)C(=O)c1ccccc1-2 [JNK Inhibitor, Negative Control] — higher, 1.02 ± 0.11
- NC(=O)Nc1cc(-c2ccccc2)sc1C(N)=O [IKK-2 Inhibitor XI] — higher, 0.982 ± 0.094
- OCC(O)CCO/N=C1\C(c2c(O)[nH]c3ccccc23)=Nc2ccccc21 (centres undefined) [Indirubin Derivative E804] — higher, 0.974 ± 0.098
- Cn1sc(=O)n(Cc2ccccc2)c1=O [GSK-3b Inhibitor I] — higher, 0.98 ± 0.13
- Nc1nc(Nc2ccc(S(N)(=O)=O)cc2)nn1C(=S)Nc1c(F)cccc1F [Cdk1/2 Inhibitor III] — higher, 1.11 ± 0.082
- O=c1cc(N2CCNCC2)oc2c(-c3ccccc3)cccc12 — higher, 0.987 ± 0.049
- CCCCc1c(-c2ccc(O)cc2)[nH]c2nccnc12 [Aloisine A, RP107] — higher, 0.913 ± 0.06
- Brc1c(Br)c(Br)c2n[nH]nc2c1Br [Casein Kinase II Inhibitor I] — higher, 1 ± 0.059
- CCCOc1ccc(/C=C2/SC(=O)NC2=O)cc1 [PIM1/2 Kinase Inhibitor VI] — higher, 0.916 ± 0.1
- CCC(=O)Nc1ccc2ncnc(Nc3cccc(Br)c3)c2c1 — higher, 0.982 ± 0.058
- O=C(c1cc2cc(O)ccc2[nH]1)c1cc2cc(O)ccc2[nH]1 [Flt-3 Inhibitor II] — higher, 1.04 ± 0.085
- Cc1cc(C=C2C(=O)C=CC2=O)cc(C)c1O — higher, 0.928 ± 0.045
- O=C(O)c1ccc2c3c1cccc3c(=O)n1c3ccccc3nc21 — higher, 0.961 ± 0.12
- COc1ccc2c(c1)c(C1=C(c3c[nH]c4ccccc34)C(=O)NC1=O)cn2CCCN(C)C — higher, 0.969 ± 0.082
- CNc1cc2c(Nc3cccc(Br)c3)ncnc2cn1 — higher, 1.04 ± 0.053
- Cc1cc2ncc(-c3ccccc3)nc2cc1C — higher, 0.969 ± 0.069
- Cc1ccc(S(=O)(=O)/C=C/C#N)cc1 — higher, 1.01 ± 0.032
- CCCCCCOC(=O)[C@]1(O)C[C@@H]2O[C@@]1(C)n1c3ccccc3c3c4c(c5c6ccccc6n2c5c31)C(=O)NC4 — higher, 1.05 ± 0.14
- CCN(CC)CCNC(=O)c1c(C)[nH]c(/C=C2\C(=O)Nc3ccc(Cl)cc32)c1C — higher, 0.92 ± 0.082
- COc1ccc(OC)c2c(=S)c3ccccc3[nH]c12 — higher, 0.981 ± 0.051
- O=C1Nc2ccc(Br)cc2/C1=C/c1cc2c([nH]1)CCCC2 [VEGF Receptor 2 Kinase Inhibitor II] — higher, 0.979 ± 0.059
- O=C(O)C=Cc1cc(Br)c(Br)c(Br)c1Br [Casein Kinase II Inhibitor III, TBCA] — higher, 0.889 ± 0.14

System: K562
Assay: as above
Settings: 1 µM; 72 h

Point of comparison: `O=C1C(Cl)=C(N2C(=O)CCC2=O)C(=O)c2ccccc21` [MEK Inhibitor II], relative cell viability 0.802 ± 0.089. Against it:
- N#CCCc1ccc2c(c1)-c1[nH]c3ccc([N+](=O)[O-])cc3c1CC(=O)N2 [Alsterpaullone, 2-Cyanoethyl] — lower, 0.307 ± 0.05
- c1ccc(-c2n[nH]c3c2oc2ccccc23)cc1 — within error, 0.868 ± 0.038
- COc1cc2ncc(-c3ccccc3)nc2cc1OC — within error, 0.888 ± 0.083
- CS(=O)(=O)c1ccc(-c2nc(-c3ccc(F)cc3)c(-c3ccncc3)[nH]2)cc1 — within error, 0.831 ± 0.064
- CC(C)(C)c1nc2c3cc[nH]c(=O)c3c3cc(F)ccc3c2[nH]1 [JAK Inhibitor I] — within error, 0.796 ± 0.072
- COc1ccc(-c2cnc3c(-c4ccsc4)cnn3c2)cc1 [VEGF Receptor 2 Kinase Inhibitor IV] — within error, 0.893 ± 0.072
- Nc1ncnc2c1c(I)cn2[C@@H]1O[C@H](CO)[C@@H](O)[C@H]1O [5-Iodotubercidin] — within error, 0.715 ± 0.12
- O=C(Nc1ccncc1)Nc1c(Cl)cc(Cl)cc1Cl [Rho Kinase Inhibitor II] — within error, 0.856 ± 0.056
- Cn1nc2c3c(cccc31)C(=O)c1ccccc1-2 [JNK Inhibitor, Negative Control] — within error, 0.869 ± 0.083
- NC(=O)Nc1cc(-c2ccccc2)sc1C(N)=O [IKK-2 Inhibitor XI] — higher, 0.983 ± 0.09
- OCC(O)CCO/N=C1\C(c2c(O)[nH]c3ccccc23)=Nc2ccccc21 (centres undefined) [Indirubin Derivative E804] — within error, 0.753 ± 0.058
- Cn1sc(=O)n(Cc2ccccc2)c1=O [GSK-3b Inhibitor I] — within error, 0.793 ± 0.027
- Nc1nc(Nc2ccc(S(N)(=O)=O)cc2)nn1C(=S)Nc1c(F)cccc1F [Cdk1/2 Inhibitor III] — lower, 0.0545 ± 0.0021
- O=c1cc(N2CCNCC2)oc2c(-c3ccccc3)cccc12 — within error, 0.828 ± 0.11
- CCCCc1c(-c2ccc(O)cc2)[nH]c2nccnc12 [Aloisine A, RP107] — within error, 0.884 ± 0.048
- Brc1c(Br)c(Br)c2n[nH]nc2c1Br [Casein Kinase II Inhibitor I] — within error, 0.952 ± 0.068
- CCCOc1ccc(/C=C2/SC(=O)NC2=O)cc1 [PIM1/2 Kinase Inhibitor VI] — higher, 0.972 ± 0.031
- CCC(=O)Nc1ccc2ncnc(Nc3cccc(Br)c3)c2c1 — within error, 0.903 ± 0.031
- O=C(c1cc2cc(O)ccc2[nH]1)c1cc2cc(O)ccc2[nH]1 [Flt-3 Inhibitor II] — lower, 0.461 ± 0.026
- CN[C@@H]1C[C@H]2O[C@@](C)([C@@H]1OC)n1c3ccccc3c3c4c(c5c6ccccc6n2c5c31)C(=O)N[C@H]4O — lower, 0.18 ± 0.048
- Cc1cc(C=C2C(=O)C=CC2=O)cc(C)c1O — within error, 0.736 ± 0.16
- O=C(O)c1ccc2c3c1cccc3c(=O)n1c3ccccc3nc21 — higher, 0.947 ± 0.051
- COc1ccc2c(c1)c(C1=C(c3c[nH]c4ccccc34)C(=O)NC1=O)cn2CCCN(C)C — within error, 0.872 ± 0.06
- CNc1cc2c(Nc3cccc(Br)c3)ncnc2cn1 — higher, 0.995 ± 0.043
- Cc1cc2ncc(-c3ccccc3)nc2cc1C — within error, 0.836 ± 0.094
- Cc1ccc(S(=O)(=O)/C=C/C#N)cc1 — within error, 0.721 ± 0.15
- CCCCCCOC(=O)[C@]1(O)C[C@@H]2O[C@@]1(C)n1c3ccccc3c3c4c(c5c6ccccc6n2c5c31)C(=O)NC4 — within error, 0.825 ± 0.056
- CCN(CC)CCNC(=O)c1c(C)[nH]c(/C=C2\C(=O)Nc3ccc(Cl)cc32)c1C — within error, 0.909 ± 0.062
- COc1ccc(OC)c2c(=S)c3ccccc3[nH]c12 — within error, 0.927 ± 0.054
- O=C1Nc2ccc(Br)cc2/C1=C/c1cc2c([nH]1)CCCC2 [VEGF Receptor 2 Kinase Inhibitor II] — within error, 0.864 ± 0.081
- O=C(O)C=Cc1cc(Br)c(Br)c(Br)c1Br [Casein Kinase II Inhibitor III, TBCA] — higher, 0.988 ± 0.082
